SMILES strings stand for the structures. Hit rate of the full screen: of about 1,100 compounds, about 1,000 (91%) were called active.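 The calls were made as follows: active = inhibition above 3 SD of the buffer control wells (cut at about 41% in these data); inactive = the rest.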 The set was probably picked from earlier hits. These entries were drawn from the full list.

The experiment is described as follows: inhibition of M3R-evoked calcium signal on retest – cell-based, HEK293 M3R/RGS4 inducible, calcium flux, duplicate, RGS4 activator project, confirmation (AID 602282).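 Also: signal is the integrated peak-minus-minimum Fluo4 fluorescence over baseline ratio.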 Particulars: carbachol calcium flux Fluo4, at 10 µM, hits give high values. In general terms: Calcium flux is commonly read through the fluorescence of an indicator in the cells.
Take `CC(C)Oc1cccc(C(=O)C2CCCN(C3CCOCC3)C2)c1` (configuration not stated): the inhibition – broadly, the change of the read-out against control, counted positive when it falls – is 42.5% (active). In the case of `C=CC12CN(C)[C@@H]3C4CO[C@H](C[C@H]41)[C@]1(C(=O)Nc4ccccc41)[C@@H]32` (some centres not stated), the inhibition is 84% (active).

For the origin of these results see PubChem BioAssay AID602282 (Johns Hopkins Ion Channel Center, 2012).
